In PubChem BioAssay AID1159580 (chemical genetic matrix, 2015):
In all, about 5,500 compounds went through this assay and about 2,000 (36%) were called active. About 18% were inconclusive and are not listed. Rule as the data show it: active = normalized growth mostly below about 0.91 (no sharp cut-off); inconclusive = no clear call, values can overlap the other calls; inactive = mostly above about 0.92. The list shows a part of the results.

Experiment: chemical genetic growth profiling, strain panel (AID 1159580);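 also: tested at 20 µM; growth read once vehicle control cultures reached saturation at 30 °C; 1 = growth at the plate median or of vehicle wells; lower values mean less growth of the strain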
Conditions: growth OD
[1] = S. cerevisiae deletion strains, locus YMR307W, strain GAS1, hits give low values
[2] = S. cerevisiae deletion strains, locus YJL095W, strain BCK1, hits give low values

Measured: normalized growth

NC/C=C\C(=O)O
inactive: S. cerevisiae deletion strains, locus YAL013W, strain DEP1, hits give low values 1 | S. cerevisiae deletion strains, locus YAL040C, strain CLN3, hits give low values 0.994 | S. cerevisiae deletion strains, locus YER002W, strain NOP16, hits give low values 1.01 | S. cerevisiae deletion strains, locus YGR229C, strain SMI1, hits give low values 1.02 | [1] 1 | S. cerevisiae deletion strains, locus YNL175C, strain NOP13, hits give low values 1 | S. cerevisiae deletion strains, locus YNL197C, strain WHI3, hits give low values 0.985 | S. cerevisiae deletion strains, locus YNL224C, strain SQS1, hits give low values 0.993 | S. cerevisiae deletion strains, locus YOR083W, strain WHI5 (second series), hits give low values 1.02

CCC(C)c1cnc(CC(C)C)c(=O)n1O (centres undefined)
active: S. cerevisiae deletion strains, locus YDL035C, strain GPR1, hits give low values 0.818 | S. cerevisiae deletion strains, locus YDL185W, strain tfp1, hits give low values 0.231 | S. cerevisiae deletion strains, locus YDR162C, strain NBP2, hits give low values 0.545 | S. cerevisiae deletion strains, locus YEL061C, strain CIN8, hits give low values 0.846 | S. cerevisiae deletion strains, locus YGL078C, strain dbp3, hits give low values 0.87 | S. cerevisiae deletion strains, locus YHR129C, strain ARP1, hits give low values 0.894 | S. cerevisiae deletion strains, locus YIL125W, strain kgd1, hits give low values 0.815 | S. cerevisiae deletion strains, locus YJR043C, strain POL32, hits give low values 0.645 | S. cerevisiae deletion strains, locus YJR075W, strain HOC1, hits give low values 0.837 | S. cerevisiae deletion strains, locus YKL068W, hits give low values 0.864 | S. cerevisiae deletion strains, locus YKL085W, strain MDH1 (second series), hits give low values 0.771 | S. cerevisiae deletion strains, locus YKL085W, strain MDH1, hits give low values 0.771 | [1] 0.534 | S. cerevisiae deletion strains, locus YNL271C, strain bni1, hits give low values 0.78 | S. cerevisiae deletion strains, locus YNL298W, strain CLA4, hits give low values 0.708 | S. cerevisiae deletion strains, locus YNL322C, strain KRE1, hits give low values 0.579 | S. cerevisiae deletion strains, locus YPL055C, strain LGE1, hits give low values 0.548 | S. cerevisiae deletion strains, locus YPL241C, strain CIN2, hits give low values 0.717 | S. cerevisiae deletion strains, locus YPR141C, strain kar3, hits give low values 0.844 | S. cerevisiae strains, strain wild type, hits give low values 0.275
inactive: S. cerevisiae deletion strains, locus YBR021W, strain FUR4, hits give low values 1.01 | S. cerevisiae deletion strains, locus YBR229C, strain ROT2, hits give low values 1.01 | S. cerevisiae deletion strains, locus YCL029C, strain bik1, hits give low values 1.02 | S. cerevisiae deletion strains, locus YDL074C, strain BRE1, hits give low values 0.876 | S. cerevisiae deletion strains, locus YDL101C, strain DUN1, hits give low values 1.02 | S. cerevisiae deletion strains, locus YDL134C, strain PPH21, hits give low values 1.04 | S. cerevisiae deletion strains, locus YDL192W, strain arf1, hits give low values 0.933 | S. cerevisiae deletion strains, locus YDR101C, strain arx1, hits give low values 0.993 | S. cerevisiae deletion strains, locus YDR318W, strain mcm21, hits give low values 1.03 | S. cerevisiae deletion strains, locus YDR388W, hits give low values 1.02 | S. cerevisiae deletion strains, locus YDR502C, strain sam2, hits give low values 0.967 | S. cerevisiae deletion strains, locus YER110C, hits give low values 1.02 | S. cerevisiae deletion strains, locus YER155C, strain BEM2, hits give low values 1.01 | S. cerevisiae deletion strains, locus YER167W, strain BCK2, hits give low values 0.998 | S. cerevisiae deletion strains, locus YGL086W, strain mad1, hits give low values 0.946 | S. cerevisiae deletion strains, locus YGL248W, strain PDE1, hits give low values 1.04 | S. cerevisiae deletion strains, locus YGR078C, strain PAC10, hits give low values 0.905 | S. cerevisiae deletion strains, locus YGR135W, strain pre9, hits give low values 0.977 | S. cerevisiae deletion strains, locus YGR252W, strain gcn5, hits give low values 1.1 | S. cerevisiae deletion strains, locus YHR079C, strain IRE1 (second series), hits give low values 1.02 | S. cerevisiae deletion strains, locus YHR094C, strain hxt1, hits give low values 1.01 | S. cerevisiae deletion strains, locus YHR200W, strain rpn10, hits give low values 0.961 | S. cerevisiae deletion strains, locus YIL066C, strain RNR3, hits give low values 0.994 | S. cerevisiae deletion strains, locus YIL073C, strain SPO22, hits give low values 1.18 | S. cerevisiae deletion strains, locus YIR030C, strain dcg1, hits give low values 1.01 | [2] 0.981 | S. cerevisiae deletion strains, locus YJL134W, strain LCB3, hits give low values 0.993 | S. cerevisiae deletion strains, locus YJL168C, strain set2, hits give low values 1.02 | S. cerevisiae deletion strains, locus YJL187C, strain SWE1 (second series), hits give low values 1.01 | S. cerevisiae deletion strains, locus YKL009W, strain mrt4, hits give low values 0.936 | S. cerevisiae deletion strains, locus YKR001C, strain vps1, hits give low values 0.963 | S. cerevisiae deletion strains, locus YLR039C, strain RIC1, hits give low values 0.771 | S. cerevisiae deletion strains, locus YLR058C, strain SHM2, hits give low values 1.02 | S. cerevisiae deletion strains, locus YLR102C, strain apc9, hits give low values 1.02 | S. cerevisiae deletion strains, locus YLR262C, strain YPT6, hits give low values 0.806 | S. cerevisiae deletion strains, locus YLR268W, strain sec22, hits give low values 1.01 | S. cerevisiae deletion strains, locus YLR371W, strain rom2, hits give low values 1.04 | S. cerevisiae deletion strains, locus YLR418C, strain cdc73, hits give low values 0.991 | S. cerevisiae deletion strains, locus YML016C, strain PPZ1, hits give low values 1.01 | S. cerevisiae deletion strains, locus YML032C, strain rad52, hits give low values 1.01 | S. cerevisiae deletion strains, locus YML124C, strain tub3, hits give low values 1.02 | S. cerevisiae deletion strains, locus YMR078C, strain ctf18, hits give low values 1.01 | S. cerevisiae deletion strains, locus YMR223W, strain ubp8, hits give low values 1.01 | S. cerevisiae deletion strains, locus YNL067W, strain RPL9B, hits give low values 0.955 | S. cerevisiae deletion strains, locus YNL153C, strain GIM3, hits give low values 0.881 | S. cerevisiae deletion strains, locus YNL233W, strain BNI4, hits give low values 0.969 | S. cerevisiae deletion strains, locus YNL250W, strain rad50, hits give low values 0.906 | S. cerevisiae deletion strains, locus YNL307C, strain MCK1, hits give low values 1.02 | S. cerevisiae deletion strains, locus YNR052C, strain pop2, hits give low values 1.03 | S. cerevisiae deletion strains, locus YOL006C, strain TOP1, hits give low values 1.21 | S. cerevisiae deletion strains, locus YOL012C, strain htz1 0.477 | S. cerevisiae deletion strains, locus YOL147C, strain pex11, hits give low values 1 | S. cerevisiae deletion strains, locus YOR061W, strain CKA2, hits give low values 0.997 | S. cerevisiae deletion strains, locus YOR069W, strain VPS5, hits give low values 0.998 | S. cerevisiae deletion strains, locus YOR136W, strain idh2, hits give low values 1.03 | S. cerevisiae deletion strains, locus YOR144C, strain elg1, hits give low values 1.01 | S. cerevisiae deletion strains, locus YOR184W, strain ser1, hits give low values 0.957 | S. cerevisiae deletion strains, locus YOR316C, strain cot1, hits give low values 1.03 | S. cerevisiae deletion strains, locus YPR119W, strain clb2, hits give low values 1.01 | S. cerevisiae deletion strains, locus YPR163C, strain tif3, hits give low values 1.02 | S. cerevisiae deletion strains, locus YPR167C, strain met16, hits give low values 1.01 | S. cerevisiae deletion strains, strain wtn01, hits give low values 0.902

CC(C)c1c(CN(C)C(C)Cc2ccccc2)n(C)n(-c2ccccc2)c1=O (centres undefined)
inactive: S. cerevisiae deletion strains, locus YHR030C, strain SLT2, hits give low values 0.997 | S. cerevisiae deletion strains, locus YHR079C, strain IRE1, hits give low values 1.01 | [2] 0.992 | S. cerevisiae deletion strains, locus YJR066W, strain TOR1, hits give low values 0.938 | S. cerevisiae deletion strains, locus YLR113W, strain HOG1, hits give low values 1.01 | S. cerevisiae deletion strains, locus YNL183C, strain NPR1, hits give low values 0.935 | S. cerevisiae deletion strains, locus YOR231W, strain MKK1, hits give low values 1 | S. cerevisiae deletion strains, locus YPL256C, strain CLN2, hits give low values 0.971
